Many of the other results were omitted from the sample, so hits are more common in it than they were.
RE007 growth inh: less growth of the S. pombe RE007 Vpr strain; S. pombe RE007 Vpr strain, BacTiter-Glo ATP luminescence, 24 h; AID 651644; actives 0.21% (n = 360,000); Potency, µM (top dose mostly 92.2 µM), actives largely listed as inhibitors; active = well fitted falling curve with a large enough effect; inconclusive = small, poorly fitted or top-dose-only effect; inactive = no such curve, though single readings can be large or run the other way; also: nearly all actives have a fitted effect of over 50% in size
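Fission yeast strain RE007, carrying one chromosomally integrated HIV-1 vpr copy, was seeded at OD 0.01 in PMG+AL medium with 23 nL pinned compound. After 24 h at 30 °C and 99% humidity, viability was read by BacTiter-Glo luminescence.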
CHX counter: affects cycloheximide protein synthesis inhibition readout, counter-screen | cell reporter, cycloheximide protein synthesis inhibition counterscreen | max response, % | actives 12% (n = 300,000); in the data active = max response mostly above about 13%, no sharp cut-off; inactive = mostly below about 14%; also: read at 38.3 µM for the half of the compounds with a filed dose
TbPYK inhibitor: inhibitors of Trypanosoma brucei pyruvate kinase | Q57TT1 | TbPYK enzyme, Kinase-Glo Plus ATP luminescence, 45 min | Potency, µM (highest dose often 76.8 µM), hits mostly inhibitors | actives 0.12% (n = 410,000) | AID 624173; also: nearly all actives have a fitted effect of over 50% in size
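Enzyme and substrate buffer are dispensed first and compound is pin-transferred. ADP at 130 uM final then starts the reaction, which runs 45 min at room temperature. Detection reagent is added for 10 min before luminescence is imaged.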
LmPK inhibitor: blocks Leishmania mexicana pyruvate kinase activity; Q27686; purified LmPK, Kinase-Glo ATP luminescence, 1 h; Potency, µM (titrated, usually from 57.5 µM), actives largely listed as inhibitors; actives 0.37% (n = 290,000)
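0.1 nM LmPK, 0.5 mM PEP, 0.1 mM ADP; 50 mM imidazole pH 7.2, 7 mM MgCl2, 50 mM KCl; 1 h RT. Kinase-Glo luminescence readout, normalized to no-enzyme (full inhibition) and uninhibited wells.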
Shiga toxin inh: blocks Shiga toxin action in Vero cells | Vero cells, Shiga toxin protein synthesis inhibition reporter | inhibition, % at 38.7 µM | actives 9.2% (n = 290,000) | AID 2315; in the data active = inhibition mostly above about 28%, no sharp cut-off; inactive = mostly below about 43%
FBPA Giardia inh: inhibitors of Giardia lamblia fructose-1,6-bisphosphate aldolase; Potency, µM (titrated, usually from 59.6 µM), actives largely listed as inhibitors; AID 2451; purified Giardia FBPA; A8B2U2; actives 0.71% (n = 290,000); also: nearly all actives have a fitted effect of over 55% in size
Target sequence (A8B2U2 whole entry, looked up): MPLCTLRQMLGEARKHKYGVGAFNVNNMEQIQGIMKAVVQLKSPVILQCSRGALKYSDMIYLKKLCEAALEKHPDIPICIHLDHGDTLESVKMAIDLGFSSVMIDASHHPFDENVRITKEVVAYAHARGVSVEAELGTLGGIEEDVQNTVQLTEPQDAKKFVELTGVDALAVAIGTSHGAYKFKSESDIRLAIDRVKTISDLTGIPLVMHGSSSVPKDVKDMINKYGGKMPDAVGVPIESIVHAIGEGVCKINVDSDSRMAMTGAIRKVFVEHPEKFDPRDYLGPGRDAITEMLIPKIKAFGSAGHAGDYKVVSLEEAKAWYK
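40 nM FBPA preincubated 10 min at RT with compound (up to 57.5 uM final), then substrate plus GAPDH/TPI/NAD/arsenate coupling and diaphorase/resazurin added. Fluorescence read after 20 min at RT, 525/598 nm.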
Numbers stand for hits. Unless noted, calls follow the shape of the dose curve; as a rule, active = well fitted curve in the direction sought with a large enough effect; inconclusive = small, poorly fitted or top-dose-only effect, or another doubt; inactive = no such curve, though single readings can be large; an effect the other way counts as inactive or inconclusive.

For O=C(Nc1ccc(Cl)cc1)Nc1ccccn1 the results were RE007 growth inh inactive, CHX counter 41, TbPYK inhibitor inactive, LmPK inhibitor inactive, Shiga toxin inh 103 and FBPA Giardia inh inactive.
COc1ccccc1CNc1ccnc(-c2ccc(N(C)C)cc2)n1 was read as FBPA Giardia inh inactive.
Screening CCOCCc1nnc(NC(=O)C(CC)c2ccccc2)s1 (configuration not stated) returned RE007 growth inh inactive, CHX counter inactive, TbPYK inhibitor inactive, LmPK inhibitor inactive, Shiga toxin inh inactive and FBPA Giardia inh inactive.
Cc1cc2nc(-c3cccc(NC(=O)c4cccc5ccccc45)c3)oc2cc1C was read as TbPYK inhibitor inactive.
Screening OCc1ccc(-c2cccc3nccn23)cc1 returned RE007 growth inh inactive and TbPYK inhibitor inactive.
`Cc1cc(C)cc(-n2c(C)cc(C(=O)C(=O)Nc3ccccc3F)c2C)c1` gave TbPYK inhibitor inactive.
`O=C(Nc1nnc(/C=C/c2ccccc2)s1)c1ccco1` gave RE007 growth inh inactive, CHX counter 30, TbPYK inhibitor inactive, LmPK inhibitor inactive, Shiga toxin inh 63 and FBPA Giardia inh inactive.
Screening CCCCSCc1nc2nc(Cl)c(Cl)nc2[nH]1 returned RE007 growth inh inactive and TbPYK inhibitor inactive.
O=c1c2ccccc2cnn1-c1ccc2ccccc2c1 was read as RE007 growth inh inactive, CHX counter 33.3, TbPYK inhibitor inactive, LmPK inhibitor inactive, Shiga toxin inh 98.1 and FBPA Giardia inh inactive.
Clc1ccc(CSc2cc3c(nn2)-c2ccccc2CC3)cc1 was read as RE007 growth inh inactive, CHX counter 15, TbPYK inhibitor inactive, LmPK inhibitor inactive, Shiga toxin inh inactive and FBPA Giardia inh inactive.
Screening Cc1noc(C)c1N=Nc1ccc(Br)cc1C(=O)O returned RE007 growth inh inactive, CHX counter inactive, TbPYK inhibitor inactive, LmPK inhibitor inactive, Shiga toxin inh inactive and FBPA Giardia inh inactive.
COc1ccccc1CNC(=O)c1cc2cc(C)ccc2n1C was read as TbPYK inhibitor inactive.
`COc1ccc(NC(=O)CSc2nnc(-c3ccc(C)cc3)o2)cc1` gave TbPYK inhibitor inactive.
For COc1ccc(C2=CC(c3sccc3C)n3nnnc3N2)cc1 (configuration not stated) the results were RE007 growth inh inactive, CHX counter 40.0, TbPYK inhibitor inactive, LmPK inhibitor inactive, Shiga toxin inh 109.3 and FBPA Giardia inh inactive.
For COc1ccccc1NC(=O)Nc1ccccc1SC the results were RE007 growth inh inactive, CHX counter inactive, TbPYK inhibitor inactive, LmPK inhibitor inactive, Shiga toxin inh inactive and FBPA Giardia inh inactive.
`CC(=O)Nc1ccc(C(=O)OCCC(C)C)cc1` gave RE007 growth inh inactive, CHX counter 24, TbPYK inhibitor inactive, LmPK inhibitor inactive, Shiga toxin inh 84 and FBPA Giardia inh inactive.
Screening COC(=O)[C@]12CCCCC=C1N(Cc1ccc(Cl)cc1Cl)C(=O)[C@H](CC(=O)NCCCCc1ccccc1)C2 returned RE007 growth inh inactive and TbPYK inhibitor inactive.
For O=C(Cn1nnnc1-c1ccccc1F)Nc1ccc(F)c(F)c1 the results were TbPYK inhibitor inactive.
Screening CC1CCc2sc(C(=O)NC3CCCCC3)cc2C1 (configuration not stated) returned RE007 growth inh inactive and TbPYK inhibitor inactive.
For Cc1cnc(NC(=O)c2sc(Nc3ccccc3)nc2N)o1 the results were RE007 growth inh inactive, CHX counter 28, TbPYK inhibitor inactive, LmPK inhibitor inactive, Shiga toxin inh 90 and FBPA Giardia inh inactive.
`Cc1cc(=O)oc2cc(Nc3ccccc3)ccc12` gave RE007 growth inh inactive, CHX counter 60, TbPYK inhibitor inactive, LmPK inhibitor inactive, Shiga toxin inh 55 and FBPA Giardia inh inactive.

Bioassay records: PubChem, National Center for Advancing Translational Sciences (NCATS)
